The target in test [1] is CDK3/Cyclin E (Homo sapiens) (UniProt P24864+Q00526). The following applies: at 1 µM.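 Note: each figure is a mean percent inhibition of the CDK3/cyclin E complex.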
The target of test [2] is Cyclin-dependent kinase 4 (Homo sapiens) (UniProt P11802). The following applies: at 0.1 µM.
The target is the same in test [3]. The following applies: at 1 µM.
The target in test [4] is Cyclin-dependent kinase 5 (Homo sapiens) (UniProt Q00535). The following applies: at 0.1 µM.
Test [5] has the same target. The following applies: at 1 µM.
Test [6] addresses Cyclin-dependent kinase 6 (Homo sapiens) (UniProt Q00534). Conditions: at 0.1 µM.
The target is the same in test [7]. Conditions: at 1 µM.
Test [8] deals with Dual specificity protein kinase CLK2 (Homo sapiens) (UniProt P49760). The following applies: at 0.1 µM.
Test [9] shares this target. The following applies: at 1 µM.
In test [10] the target is Dual specificity protein kinase CLK3 (Homo sapiens) (UniProt P49761). The following applies: at 0.1 µM.
The target is the same in test [11]. Conditions: at 1 µM.
Test [12] concerns the target Dual specificity tyrosine-phosphorylation-regulated kinase 1A (Homo sapiens) (UniProt Q13627). Conditions: at 0.1 µM.
Test [13] shares this target. The following applies: at 1 µM.
Test [14] addresses Dual specificity tyrosine-phosphorylation-regulated kinase 1B (Homo sapiens) (UniProt Q9Y463). Conditions: at 0.1 µM.
For test [15] the target is unchanged. Conditions: at 1 µM.
Test [16] concerns the target T1, Dual specificity tyrosine-phosphorylation-regulated kinase 2 (Homo sapiens) (UniProt Q92630).
T1 sequence (whole entry): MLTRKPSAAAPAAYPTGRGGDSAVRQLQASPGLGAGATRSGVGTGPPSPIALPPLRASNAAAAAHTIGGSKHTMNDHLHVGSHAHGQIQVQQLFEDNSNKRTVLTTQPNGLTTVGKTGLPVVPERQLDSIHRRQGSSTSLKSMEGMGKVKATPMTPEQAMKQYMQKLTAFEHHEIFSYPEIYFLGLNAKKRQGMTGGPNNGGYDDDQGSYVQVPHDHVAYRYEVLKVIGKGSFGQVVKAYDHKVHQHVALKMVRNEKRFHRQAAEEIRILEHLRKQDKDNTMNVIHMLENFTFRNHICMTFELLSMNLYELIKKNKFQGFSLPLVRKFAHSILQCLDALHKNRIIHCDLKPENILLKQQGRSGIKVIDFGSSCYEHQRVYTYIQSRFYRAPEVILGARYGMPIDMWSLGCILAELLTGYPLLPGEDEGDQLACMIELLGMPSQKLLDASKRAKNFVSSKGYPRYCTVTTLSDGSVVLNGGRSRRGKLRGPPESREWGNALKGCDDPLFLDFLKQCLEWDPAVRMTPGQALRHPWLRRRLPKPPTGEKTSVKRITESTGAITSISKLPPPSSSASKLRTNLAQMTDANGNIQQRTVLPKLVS
Conditions: at 0.1 µM.

Test [17] addresses T1, Dual specificity tyrosine-phosphorylation-regulated kinase 2 (Homo sapiens). Conditions: at 1 µM.
Test [18] has as its target Glycogen synthase kinase-3 alpha (Homo sapiens) (UniProt P49840). The following applies: at 0.1 µM.
The target is the same in test [19]. Conditions: at 1 µM.
For test [20], the target named is Glycogen synthase kinase-3 beta (Homo sapiens) (UniProt P49841). The following applies: at 0.1 µM.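 Note: values are mean percent inhibition of GSK3B activity, from the GSK Published Kinase Inhibitor Set (PKIS) screening dataset.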
Chain of Glycogen synthase kinase-3 beta (Homo sapiens) (P49841 whole entry, looked up): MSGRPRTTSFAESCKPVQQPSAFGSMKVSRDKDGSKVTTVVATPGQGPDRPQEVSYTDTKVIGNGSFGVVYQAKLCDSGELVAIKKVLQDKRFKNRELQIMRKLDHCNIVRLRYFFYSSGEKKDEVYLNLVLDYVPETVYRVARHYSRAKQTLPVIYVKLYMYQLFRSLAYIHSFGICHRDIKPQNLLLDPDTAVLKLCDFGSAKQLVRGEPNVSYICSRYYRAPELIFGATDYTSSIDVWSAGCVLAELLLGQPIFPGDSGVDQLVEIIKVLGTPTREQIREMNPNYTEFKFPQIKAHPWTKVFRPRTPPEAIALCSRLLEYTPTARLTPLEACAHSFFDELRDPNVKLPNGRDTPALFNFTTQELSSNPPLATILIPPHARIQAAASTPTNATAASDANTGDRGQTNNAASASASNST

Chain of CDK3/Cyclin E (Homo sapiens) (P24864 whole entry, looked up): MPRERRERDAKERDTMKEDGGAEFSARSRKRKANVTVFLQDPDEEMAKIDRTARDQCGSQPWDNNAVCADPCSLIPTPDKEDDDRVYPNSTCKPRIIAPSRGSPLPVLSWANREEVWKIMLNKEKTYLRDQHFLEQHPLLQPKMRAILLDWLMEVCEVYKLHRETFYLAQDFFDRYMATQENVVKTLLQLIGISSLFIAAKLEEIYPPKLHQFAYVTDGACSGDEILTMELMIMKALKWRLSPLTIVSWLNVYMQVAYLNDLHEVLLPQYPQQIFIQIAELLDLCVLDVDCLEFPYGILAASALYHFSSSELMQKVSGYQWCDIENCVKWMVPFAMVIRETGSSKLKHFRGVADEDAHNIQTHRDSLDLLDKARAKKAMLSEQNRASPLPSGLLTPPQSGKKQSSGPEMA
Chain of CDK3/Cyclin E (Homo sapiens) (Q00526 whole entry, looked up): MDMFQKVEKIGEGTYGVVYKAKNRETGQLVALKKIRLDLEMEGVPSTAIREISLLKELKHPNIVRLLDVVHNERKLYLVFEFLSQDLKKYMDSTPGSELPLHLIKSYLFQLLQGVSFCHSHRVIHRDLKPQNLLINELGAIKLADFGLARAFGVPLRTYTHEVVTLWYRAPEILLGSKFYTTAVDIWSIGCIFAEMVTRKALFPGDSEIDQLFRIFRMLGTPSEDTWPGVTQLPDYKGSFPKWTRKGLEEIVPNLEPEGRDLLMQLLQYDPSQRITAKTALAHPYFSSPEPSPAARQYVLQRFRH
Chain of Cyclin-dependent kinase 6 (Homo sapiens) (Q00534 whole entry): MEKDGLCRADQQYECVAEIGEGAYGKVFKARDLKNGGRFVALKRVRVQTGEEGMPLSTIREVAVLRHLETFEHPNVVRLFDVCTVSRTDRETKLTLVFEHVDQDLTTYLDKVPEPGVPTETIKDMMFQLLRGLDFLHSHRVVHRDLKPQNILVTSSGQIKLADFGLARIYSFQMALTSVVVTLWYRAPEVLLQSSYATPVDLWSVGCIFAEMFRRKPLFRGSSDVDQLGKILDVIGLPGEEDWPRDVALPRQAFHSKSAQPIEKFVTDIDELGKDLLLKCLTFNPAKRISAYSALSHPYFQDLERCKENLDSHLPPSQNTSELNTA
Chain of Dual specificity protein kinase CLK2 (Homo sapiens) (P49760 whole entry, looked up): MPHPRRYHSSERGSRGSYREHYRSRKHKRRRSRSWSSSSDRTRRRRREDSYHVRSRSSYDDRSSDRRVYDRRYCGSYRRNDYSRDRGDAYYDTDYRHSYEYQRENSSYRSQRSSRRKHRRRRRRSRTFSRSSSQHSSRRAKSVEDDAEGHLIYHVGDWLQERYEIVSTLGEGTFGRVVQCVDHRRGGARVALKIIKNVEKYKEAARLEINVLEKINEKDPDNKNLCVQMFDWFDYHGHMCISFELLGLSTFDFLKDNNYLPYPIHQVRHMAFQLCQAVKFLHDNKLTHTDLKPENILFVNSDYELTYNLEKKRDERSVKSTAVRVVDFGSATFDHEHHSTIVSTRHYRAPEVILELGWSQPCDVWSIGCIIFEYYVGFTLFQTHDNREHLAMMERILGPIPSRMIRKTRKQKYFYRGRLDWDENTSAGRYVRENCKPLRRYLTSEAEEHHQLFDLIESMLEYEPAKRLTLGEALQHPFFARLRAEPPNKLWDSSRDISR
Chain of Cyclin-dependent kinase 5 (Homo sapiens) (Q00535 whole entry, looked up): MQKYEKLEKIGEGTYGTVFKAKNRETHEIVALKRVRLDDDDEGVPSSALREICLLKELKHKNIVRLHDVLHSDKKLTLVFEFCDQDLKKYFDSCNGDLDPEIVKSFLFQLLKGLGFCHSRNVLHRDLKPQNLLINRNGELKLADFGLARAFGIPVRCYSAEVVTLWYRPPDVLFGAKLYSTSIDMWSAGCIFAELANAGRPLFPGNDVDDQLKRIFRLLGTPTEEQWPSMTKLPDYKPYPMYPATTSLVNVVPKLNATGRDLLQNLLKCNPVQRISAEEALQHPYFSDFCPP
Chain of Cyclin-dependent kinase 4 (Homo sapiens) (P11802 whole entry): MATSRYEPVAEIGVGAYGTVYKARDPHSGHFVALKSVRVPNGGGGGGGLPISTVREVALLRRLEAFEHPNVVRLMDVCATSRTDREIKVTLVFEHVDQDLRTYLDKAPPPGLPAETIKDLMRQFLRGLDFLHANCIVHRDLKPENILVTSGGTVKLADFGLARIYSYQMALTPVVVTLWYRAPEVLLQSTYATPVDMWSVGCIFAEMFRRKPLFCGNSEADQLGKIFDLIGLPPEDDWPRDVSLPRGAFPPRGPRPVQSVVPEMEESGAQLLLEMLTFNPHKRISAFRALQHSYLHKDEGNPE
Chain of Glycogen synthase kinase-3 alpha (Homo sapiens) (P49840 2-483 limits assumed): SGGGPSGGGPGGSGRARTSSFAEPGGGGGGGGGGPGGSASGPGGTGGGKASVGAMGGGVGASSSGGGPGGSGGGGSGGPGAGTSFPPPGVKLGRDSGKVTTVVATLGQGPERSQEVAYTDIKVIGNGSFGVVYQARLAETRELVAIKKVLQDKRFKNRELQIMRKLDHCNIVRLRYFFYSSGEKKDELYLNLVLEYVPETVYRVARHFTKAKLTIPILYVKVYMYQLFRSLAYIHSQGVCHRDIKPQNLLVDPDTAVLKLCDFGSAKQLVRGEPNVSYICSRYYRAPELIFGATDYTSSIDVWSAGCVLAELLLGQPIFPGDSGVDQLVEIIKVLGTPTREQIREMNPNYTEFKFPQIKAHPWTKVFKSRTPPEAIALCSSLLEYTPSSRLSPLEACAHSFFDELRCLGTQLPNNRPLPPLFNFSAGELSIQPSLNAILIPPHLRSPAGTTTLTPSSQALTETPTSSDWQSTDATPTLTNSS
Chain of Dual specificity protein kinase CLK3 (Homo sapiens) (P49761 whole entry, looked up): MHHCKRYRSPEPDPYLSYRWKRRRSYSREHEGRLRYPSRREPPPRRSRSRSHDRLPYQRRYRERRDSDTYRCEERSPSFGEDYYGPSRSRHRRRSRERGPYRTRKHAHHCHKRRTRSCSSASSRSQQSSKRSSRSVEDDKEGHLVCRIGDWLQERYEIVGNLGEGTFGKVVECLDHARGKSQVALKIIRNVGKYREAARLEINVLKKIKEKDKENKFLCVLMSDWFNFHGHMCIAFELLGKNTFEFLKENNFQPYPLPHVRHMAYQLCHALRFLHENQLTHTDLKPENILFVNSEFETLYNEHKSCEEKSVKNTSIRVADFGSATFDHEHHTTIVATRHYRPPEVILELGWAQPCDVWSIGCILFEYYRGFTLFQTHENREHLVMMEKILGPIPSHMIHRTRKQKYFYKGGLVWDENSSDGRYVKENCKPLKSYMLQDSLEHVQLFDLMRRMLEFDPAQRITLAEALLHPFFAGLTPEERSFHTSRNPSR
Chain of Dual specificity tyrosine-phosphorylation-regulated kinase 1B (Homo sapiens) (Q9Y463 whole entry, looked up): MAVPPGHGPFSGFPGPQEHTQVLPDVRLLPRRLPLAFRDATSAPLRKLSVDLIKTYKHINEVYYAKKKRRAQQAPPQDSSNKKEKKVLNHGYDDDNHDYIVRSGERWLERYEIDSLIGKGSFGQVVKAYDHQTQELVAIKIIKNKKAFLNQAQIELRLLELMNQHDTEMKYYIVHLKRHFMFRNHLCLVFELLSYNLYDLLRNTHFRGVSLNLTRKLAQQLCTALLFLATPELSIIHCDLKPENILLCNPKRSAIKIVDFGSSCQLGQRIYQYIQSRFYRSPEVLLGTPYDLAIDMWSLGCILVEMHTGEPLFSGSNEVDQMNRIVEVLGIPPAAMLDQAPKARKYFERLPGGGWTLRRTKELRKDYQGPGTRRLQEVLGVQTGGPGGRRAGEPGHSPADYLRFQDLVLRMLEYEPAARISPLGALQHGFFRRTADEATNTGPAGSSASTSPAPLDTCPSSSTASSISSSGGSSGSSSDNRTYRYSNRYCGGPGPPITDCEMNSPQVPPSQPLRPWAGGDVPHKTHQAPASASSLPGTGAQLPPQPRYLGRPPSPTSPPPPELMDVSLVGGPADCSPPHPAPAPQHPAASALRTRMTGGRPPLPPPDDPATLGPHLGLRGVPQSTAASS

Broadly, the inhibition is the drop in the measured response relative to a control, in per cent. On to `O=C1Nc2ccccc2/C1=C/Nc1ccc(-n2cncn2)cc1`, for which the inhibition is 16.1% in test [1]; 9.53% in [2]; 25.2% in test [3]; 3.62% in test [4]; 21.5% in test [5]; 18% in [6]. Also, the inhibition in test [7] was 66.2%; in [8] it was 4.14%; in test [9] it was 21.6%; in [10], 0.91%; in [11], 1.52%; in [12], 6.54%. Moreover, the inhibition came to 14.3% in test [13]; 3.43% in test [14]; 11.6% in test [15]; 3.46% in [16]; 6.8% in test [17]; 17.3% in test [18]. The inhibition in test [19] came out at 28.2%; in test [20] it was 15.3%.

With `O=C1Nc2ccc(I)cc2C1=Cc1cc(Br)c(O)c(Br)c1`, the inhibition in [1] is -2.28%; in [2], 4.82%; in test [3], 6.47%; in [4], 0.5%; in test [5], 0.26%; in [6], -0.1%. Moreover, the inhibition in [7] was 0.92%; in test [8], 1.63%; in test [9] it was 4.77%; in [10], -0.91%; in test [11], -0.23%; in [12], 1.95%. Further, the inhibition is 4.99% in test [13]; -0.26% in [14]; 3.56% in [15]; 4.72% in [16]; 8.06% in [17]; 0.99% in [18]. Further, the inhibition in test [19] was found to be 5.19%; in test [20] it was 0.29%.

Take `COc1cc(C)c(N(C)C(=O)CN(C)C)cc1Nc1nc(Nc2cccc(F)c2C(N)=O)c2cc[nH]c2n1`: the inhibition in test [1] was 0.55%; in [2] it was -3.32%; in test [3] it was -2.23%; in test [4], -3.87%; in test [5], -4.34%; in [6], -3.28%. In addition, the inhibition in test [7] was -2.66%; in test [8], 2.65%; in test [9] it was 12.6%; in [10] it was -5.35%; in test [11] it was -1.03%; in [12] it was 2.09%. The inhibition in [13] is 15.2%; in [14] it was -1.79%; in test [15], 13.1%; in [16], 2.31%; in [17], 1.64%; in [18] it was -2.99%. Also, the inhibition in test [19] is -1.13%; in test [20], -3.79%.

On to `COc1cc2ncn(-c3cc(OCCc4ccccc4)c(C(N)=O)s3)c2cc1OC`, for which the inhibition in test [1] was 0.51%; in [2] it was 1.86%; in test [3] it was 1.87%; in [4], 0.7%; in [5] it was 1.45%; in [6], -3.45%. The inhibition was found to be 2.54% in test [7]; 1.3% in test [8]; 2.64% in [9]; 0.57% in [10]; 3.27% in test [11]; 3.14% in [12]. Also, the inhibition in [13] is 3.09%; in test [14], 1.95%; in test [15] it was 1.81%; in [16] it was -0.08%; in test [17], 4.14%; in test [18], 0.82%. The inhibition in test [19] came to 3.18%; in test [20] it was 0.44%.

For the molecule `Cc1ccc(NC(=O)c2ccoc2)cc1-c1ccc(C(=O)NCC2CC2)cc1`, the inhibition was -5.1% in test [1]; 0.87% in test [2]; 2.89% in [3]; 0.24% in [4]; 1.07% in test [5]; -5.62% in test [6]. The inhibition was 0.19% in [7]; 0.43% in test [8]; -2.64% in test [9]; 0.53% in test [10]; 0.49% in [11]; 2.62% in [12]. In addition, the inhibition in [13] is 3.4%; in [14], -0.58%; in test [15], 2.65%; in test [16] it was 1.99%; in [17], 0.34%; in [18] it was 11%. The inhibition in test [19] was 0.83%; in test [20] it was 6.09%.

In the case of `Cc1ccc(C(=O)NC2CCC2)cc1-c1ccc(C(=O)NCC2CC2)cc1`, the inhibition is -2.09% in [1]; 2.48% in test [2]; 3.14% in test [3]; 0.96% in [4]; 1.18% in [5]; -2.65% in test [6]. Also, the inhibition in [7] was 1.04%; in [8] it was 0.82%; in [9], 1.37%; in test [10], 1.37%; in [11] it was 1.28%; in [12], 2.74%. In addition, the inhibition in [13] turned out to be 5.39%; in test [14] it was 1.78%; in test [15], 2.49%; in test [16] it was 2.22%; in test [17], 3.3%; in test [18], 1.01%. Further, the inhibition in test [19] is 4.22%; in test [20], 0.28%.

With `CN(C)c1ccc2c(c1)/C(=C/Nc1ccc(S(N)(=O)=O)cc1)C(=O)N2`, the inhibition stood at 38.9% in test [1]; 11.3% in test [2]; 43.5% in [3]; 16.2% in test [4]; 57% in test [5]; 4.7% in test [6]. Also, the inhibition in test [7] came to 48.2%; in [8], 1.72%; in test [9] it was 11%; in test [10], 0.66%; in test [11] it was 3.39%; in [12], 7.43%. Moreover, the inhibition in test [13] was determined as 33.4%; in test [14] it was 4.54%; in [15] it was 24.5%; in test [16] it was 1.54%; in test [17], 4.74%; in test [18] it was 8.28%. Also, the inhibition in [19] turned out to be 21.6%; in [20], 6.03%.

Regarding `COc1cc(Nc2ncc3c(C)nc(-c4cccc(C(F)(F)F)c4)n3n2)cc(OC)c1OC`, the inhibition in test [1] came to 7.51%; in test [2], 1.78%; in test [3], 3.89%; in test [4], 1.13%; in test [5], 9.6%; in test [6], 3.14%. The inhibition was 7.16% in test [7]; 3.78% in test [8]; 21.9% in [9]; 1.23% in test [10]; 2.91% in test [11]; 4.11% in test [12]. In addition, the inhibition stood at 29.8% in test [13]; 0.38% in test [14]; 11.2% in test [15]; 2.73% in [16]; 3.63% in test [17]; 2.88% in test [18]. Also, the inhibition in test [19] is 13.8%; in [20], 4.09%.

Source of the values: ChEMBL document CHEMBL1961873, “Compounds: GSK PKIS; Assays: Nanosyn kinase panel” (2012).
